Screening results (PubChem)
A selection: hits, their analogues and other compounds. The true share with any hit is near 1.6%.
RXFP1 antag: qHTS Assay for Antagonists of the Relaxin Receptor RXFP1; Relaxin receptor 1 (Homo sapiens), Q9HBX9; AID 1259400, 2018; HEK293-RXFP1, relaxin-stimulated cAMP HTRF, 30 min; active compounds read low; activity change, negative = inhibition, % at 57.5 µM; 350,000 compounds, 0.59% hits;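 active = activity change of -60% or lower, but not beyond a set lower limit; inconclusive = change between -60% and -40%, or beyond the set limit; inactive = change above -40%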
Target sequence (Q9HBX9 whole entry, looked up): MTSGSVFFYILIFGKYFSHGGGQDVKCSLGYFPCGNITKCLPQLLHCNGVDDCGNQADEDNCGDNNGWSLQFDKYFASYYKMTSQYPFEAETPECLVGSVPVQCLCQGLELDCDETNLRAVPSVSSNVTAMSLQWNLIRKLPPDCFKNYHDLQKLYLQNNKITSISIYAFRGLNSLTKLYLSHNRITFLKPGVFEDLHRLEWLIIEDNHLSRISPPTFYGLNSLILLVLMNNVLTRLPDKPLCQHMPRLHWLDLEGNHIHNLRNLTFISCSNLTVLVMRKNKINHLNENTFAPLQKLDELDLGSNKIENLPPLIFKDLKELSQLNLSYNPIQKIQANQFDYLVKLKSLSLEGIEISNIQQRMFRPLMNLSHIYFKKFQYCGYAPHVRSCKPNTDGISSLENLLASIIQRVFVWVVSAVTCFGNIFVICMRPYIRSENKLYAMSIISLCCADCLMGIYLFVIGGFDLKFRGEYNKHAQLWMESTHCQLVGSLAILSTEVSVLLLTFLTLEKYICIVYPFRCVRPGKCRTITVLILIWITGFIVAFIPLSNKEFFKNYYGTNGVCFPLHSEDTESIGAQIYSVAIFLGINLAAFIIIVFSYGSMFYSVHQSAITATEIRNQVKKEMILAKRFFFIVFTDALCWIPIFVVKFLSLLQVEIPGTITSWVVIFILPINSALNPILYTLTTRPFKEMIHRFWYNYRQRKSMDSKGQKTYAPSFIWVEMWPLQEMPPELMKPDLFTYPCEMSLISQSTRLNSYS
RXFP1 agonist: qHTS Assay for Agonists of the Relaxin Receptor RXFP1; Potency, µM (titrated, usually from 57.5 µM), hits mostly activators; AID 2676, 2010; Relaxin receptor 1 (Homo sapiens), Q9HBX9; HEK293T-RXFP1 cAMP TR-FRET, 30 min; response scale: percent of porcine relaxin response, buffer zero; 370,000 compounds, 0.3% hits; active = well fitted activation curve with a large enough effect; inconclusive = small, poorly fitted or top-dose-only effect; also: nearly all actives have a fitted effect of over 60% in size
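HEK293T cells stably expressing RXFP1 were pretreated with the PDE4 inhibitor Ro 20174, exposed to compounds for 30 min at 37C, lysed, and cAMP was read by TR-FRET. Data normalized to buffer (basal) and 29 nM porcine relaxin (100%).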
gsp ag: qHTS for Agonist of gsp, the Etiologic Mutation Responsible for Fibrous Dysplasia/McCune-Albright Syndrome: qHTS; gsp mutant cells, cAMP HTRF, 30 min; Potency, µM (series often up to 76.9 µM), most hits filed as activators; 340,000 compounds, 0.13% hits; active = well fitted activation curve with a large enough effect; inconclusive = small, poorly fitted or top-dose-only effect, or another doubt; inactive = no such curve, though single readings can be large or run the other way; cell line not stated here;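 also: phosphodiesterase inhibitor Ro 20-1724 added with compounds to block cAMP breakdown; nearly all actives have a fitted effect of over 60% in size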
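Cells stably selected in G418 were plated at 2000/well, grown 16-24 hr, then given compounds in DMSO with the PDE inhibitor […] (300 uM solution added) for 30 min at 37C; cAMP was read by HTRF.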
gsp antagonist: qHTS for Antagonists of gsp, the Etiologic Mutation Responsible for Fibrous Dysplasia/McCune-Albright Syndrome: qHTS. gsp-mutant cells, cAMP HTRF, 30 min. 340,000 compounds, 0.4% hits. Potency, µM (titrated, usually from 76.9 µM), actives largely listed as inhibitors; calls by dose curve; cell line not stated here;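 also: intracellular cAMP measured with PDE inhibitor Ro 20-1724 present during compound exposure; nearly all actives have a fitted effect of over 65% in size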
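Cells in G418 medium, seeded 16-24 h, 37C; buffer exchange to DPBS + 1 mM CaCl2, 0.5 mM MgCl2, 0.05% BSA; cpds in DMSO + […] (300 uM stock), 30 min 37C; HTRF cAMP detection.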
Giardia killer: Small Molecules that selectively kill Giardia lamblia: qHTS; Giardia lamblia trophozoite viability; activity change, % at 7.66 µM, hits read low; 340,000 compounds, 0.15% hits; in the data active = activity change below about -80%; inconclusive = between about -30% and that limit;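 also: parasites exposed to compound for two days anaerobically before the ATP read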
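Luminescent ATP signal served as the viability read-out, measured 15-30 min after adding ATP detection reagent to trophozoites that had been incubated with compounds for 48 hrs at 37 deg C anaerobically at 100 cells/well.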
FBPA coupling cs: qHTS Assay for Inhibitors of Fructose-1,6-bisphosphate Aldolase from Giardia Lamblia: Coupling assay counterscreen; 290,000 compounds, 0.67% hits; coupling enzyme system counterscreen, AmpLite Red fluorescence; activity change, negative = inhibition, % at 58.2 µM, hits read low; in the data active = activity change below about -30%
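Counterscreen lacking aldolase: glyceraldehyde-3-phosphate coupling-enzyme reagent preincubated 10 min at RT with compound (at 57.5 uM final), then substrate/coupling system with AmpLite Red added; fluorescence read at 525/598 nm after 20 min RT.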
Numbers stand for hits; - = inactive; ? = inconclusive; . = no result shown; [ ] = remark or other dose.

SMILES	RXFP1 antag	RXFP1 agonist	gsp ag	gsp antagonist	Giardia killer	FBPA coupling cs
Cc1cc(C)cc(OCC(=O)N(Cc2ccco2)Cc2ccccc2Cl)c1	-	-	.	.	.	.
CCN1CCN(C(=O)NC(C(=O)NC2C(=O)N3C2SC(C)(C)C3C(=O)O)c2ccccc2)C(=O)C1=O (stereo not given)	.	.	.	.	.	-
COc1ccc(CNC(=O)CCC2N=C3c4ccccc4N=C(SCC(=O)NCCc4ccc(OC)c(OC)c4)N3C2=O)cc1 (stereo not given)	-	-	.	.	.	.
COc1ccc(Cn2nnnc2C(c2ccccn2)N2CCN(c3ccc(O)cc3)CC2)cc1 (stereo not given)	.	.	.	.	-	.
CCCCNc1cc(NC(C)=O)cc2cc(OC)c(OC)cc12	-	-	-	?	-	-44
CC(=O)Nc1c(Br)cc2c(c1Br)C(=O)c1ccccc1-2	-	.	-	-	-	.
O=C(Nc1ccc(Cl)cc1)c1cc2c(cc1O)[nH]c1ccccc12	-64	-	-[15.4 µM]	35µM	-	-
COc1ccccc1/C=N/Nc1cc(N(C)C)nc(N(C)C)n1	?	-	-[15.4 µM]	-	-	-31
Cc1cc(N/N=C/c2ccccc2)nc(NCc2ccccc2)n1	-	-	?	-	-	-
CN(C)c1ccc(/C=C/c2cccc[n+]2[O-])cc1	-	-	-[15.4 µM]	?	-	-
OC[C@H]1O[C@@H](n2cnc3c(=S)nc[nH]c32)[C@H](O)[C@@H]1O	-	.	.	.	.	.
CN(C(=O)c1ccc(NC(=O)Cc2cccc(NC(=O)C3CCN(C(=O)C4CC4)CC3)c2)cc1)C1CCCC1	.	-	.	-	-	.
O=C(/C=C1\NC2(CCCC2)Cc2ccccc21)N1CCOCC1	-	-	-	-	-	-
CC(=O)Oc1ccccc1N(C(C)=O)S(=O)(=O)c1ccc2ccccc2c1	-	-	-[15.4 µM]	-	-	-
COc1ccc(C=C2C=C(C(C)(C)C)C(=O)C(C(C)(C)C)=C2)cc1OC	-88	-	-	-	-	-
COc1cc(/C=N/NC(=O)c2nnn(-c3nonc3N)c2C(C)C)ccc1OCc1ccccc1	-	-	-	25.1µM	-	.
N/C(=N\OC(=O)COc1ccc2ccccc2c1Br)c1ccccn1	-	15.8µM	?	-	-	-
O=C(Nc1cccc2nsnc12)c1ccc(-c2cccc(Cl)c2)o1	-	-	-	-	-	-39.8
N#Cc1c(-c2ccncc2)c2c([nH]c1=S)CCCC2	-	-	-	-	-	-35.7
Cc1cccc(C)c1OCC(=O)N(Cc1ccco1)Cc1ccco1	-	-	.	.	.	.
O=C1/C(=C/c2ccc(N3CCOCC3)o2)SC(=Nc2ccccc2)N1CCc1c[nH]c2ccccc12	-80.5	-	-	-	-	-
CCN(CC)C(=O)c1sc2[nH]c(=S)n(-c3ccccc3)c(=O)c2c1C	-67	-	?	-	-	-
CC(=O)Nc1ccc(NC(=O)[C@H](C)NC(=O)c2ccco2)cc1	-	-	-[15.4 µM]	-	-	-
COc1ccc(NC(=O)c2c(NCc3ccc(N(C)C)cc3)sc3c2CCC3)cc1	-	-	.	.	.	.
O=C(CN1C(=O)/C(=C/c2ccc(C(F)(F)F)cc2)Sc2ccccc21)NCCCN1CCOCC1	-109	-	-	-	-	-
SMILES	RXFP1 antag	RXFP1 agonist	gsp ag	gsp antagonist	Giardia killer	FBPA coupling cs
CCOC(=O)c1c(C)[nH]c(C(=O)COC(=O)CCSc2ccccc2)c1C	-	-	-	-	-	-
COc1ccc(CC(=O)NNC(=O)c2ccccn2)cc1	-61	-	-	-	-	-
O=C(Cc1ccc([N+](=O)[O-])cc1)N/N=C/c1ccc([N+](=O)[O-])o1	-	-	?	-	-89	-
CCNC(=S)NNC(=O)c1cc(-c2ccc(OCC)cc2)nc2ccccc12	-	-	?	-	-81	-
COc1ccccc1CNC(=O)C(CC(C)C)N1Cc2ccccc2C1=O (stereo not given)	-	-	.	.	.	.
CCN(CC)C(=O)c1sc2c(c1C)c(=O)n(-c1ccccc1)c(=O)n2CC(=O)Nc1ccc(C)cc1C	-	-	.	.	.	.
O=C(NCc1cccnc1)c1cc(C(=O)C2CC2)c[nH]1	-	-	-[15.4 µM]	11µM	-	-
COc1ccc(C(=O)NCC(=O)N=Nc2c(O)n(C)c3ccccc23)cc1OC	-	-	-	-	-	-
CCCCS(=O)(=O)Nc1ccc(C)cn1	-	-	-	-	-	-51
N#Cc1c(N)sc(=S)c2c1CCCCC2	-	-	?	-	-	-33
COc1ccc(S(=O)(=O)Nc2cc3c(cc2NCc2ccccc2)n(C)c(=O)n3C)cc1	-	28.2µM	.	.	.	.
Cc1ccc([N+](=O)[O-])cc1S(=O)(=O)Nc1cccc(-c2ccc(N3CCOCC3)nn2)c1	-	-	-[15.4 µM]	?	-	.
CCOC(=O)C1=C(CN(CC)Cc2ccccc2)NC(=O)NC1c1ccc(OC(C)C)cc1 (stereo not given)	.	-	.	.	.	.
CN(C)c1ccc(-c2nc3cc(N)ccc3o2)cc1	-	28µM	20µM	-	?	-
COc1ccc(C2C(C#N)=C(N)OC3=C2C(=O)CC(C)(C)C3)cc1OC (stereo not given)	-76	-	-	-	-	-
COc1ccccc1C(=O)NCC(=O)OCCCOC(=O)CNC(=O)c1ccccc1OC	-	-	-	-	-	.
Cc1c(CN2CCCCC2)c(O)n(CCCO)c(=O)c1C#N	-	-	-	-	-	-30
COc1ccc(C(=O)/C(=C\c2ccco2)N2C=CC=CC2=C(C#N)C#N)cc1	-74.9	-	-[15.4 µM]	-	-	-
CCc1ccc(CN(Cc2ccco2)C(=O)c2ccc(C)cc2)cc1	-67.9	-	.	.	.	.
COc1ccc(CN(CCC(c2ccc(F)cc2)C2CCOC(C)(C)C2)C(=O)c2ccco2)cc1 (stereo not given)	-	-	-[15.4 µM]	22µM	-	-
C/C(=N\NC(=O)c1ccc(-c2ccccc2)cc1)C1C(=O)c2ccccc2C1=O	-	-	-	28µM	-	-
O=C1C(=O)N2C(=C1C(=O)N1CCCCCC1)c1ccccc1CC21CCCC1	-	-	-[15.4 µM]	-	-	-
COCCn1c(N)c(C(=O)NCC2CCCO2)c2nc3ccccc3nc21 (stereo not given)	-	-	?	-	-	-35
O=C(Nc1ccc(C(=O)O)cc1)/C(=C\c1ccc([N+](=O)[O-])cc1)NC(=O)c1ccco1	-	.	-	.	.	.
